IL-1B inflam inh: inhibitors of inflammasome signaling (IL-1 beta secretion). THP-1 LPS/ATP IL-1B secretion, AlphaLISA, 16 h; hits give low values. activity change, % at 57.5 µM. 360,000 tested, 4.7% active; in the data active = activity change below about -50%; inconclusive = mostly about -30% to -49%
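THP-1 cells pretreated 1 hr with compounds (up to 57.5 uM final), then stimulated with LPS (250 ng/mL final) plus ATP (1.25 mM final); secreted IL-1B measured by AlphaLISA after 16 hr, decreased signal indicating inhibition.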
ELG1 repair inh: blocks ELG1-dependent DNA repair in HEK293T cells | HEK293T ELG1-luciferase reporter, luminescence, 16 h; DNA damage induced by 5-fluorouridine | Potency, µM (titrated, usually from 46.1 µM), for inactives: top-dose activity change, negative = inhibition, actives largely listed as inhibitors | 330,000 tested, 2.3% active | AID 504467; note: potency is the fitted concentration of half-maximal effect; nearly all actives have a fitted effect of over 55% in size
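HEK293T cells expressing luciferase-tagged ELG1 (2,000/well) received 5-Fluorouridine plus compound or DMSO for 16 hr at 37 °C. Luciferase was read by ONE-Glo luminescence after 30 min at room temperature.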
DT40 TDP1 no CPT: qHTS for Inhibitors of human tyrosyl-DNA phosphodiesterase 1 (TDP1): qHTS in cells in absence of CPT. 420,000 tested, 15% active. Potency, µM (top dose mostly 46.2 µM), for the others: at the highest dose activity change, negative = growth inhibition, actives largely listed as inhibitors. DT40 Tdp1-/- hTDP1 cells, no CPT, ATP luminescence, 48 h. AID 686978, 2013; note: potency is the fitted concentration of half-maximal effect; nearly all actives have a fitted effect of over 55% in size
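Chicken DT40 Tdp1-/- cells complemented with human TDP1, screened without camptothecin (DMSO vehicle only), 400 cells/well. Compounds pin-transferred, cells incubated at 37 °C for at least 48 hr. Growth read as ATP-dependent luminescence (CellTiter-Glo, 30 min at RT).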
DT40 TDP1 CPT: DT40-hTDP1 cell growth loss with CPT; Potency, µM (titrated, usually from 46.2 µM), for inactives: at the highest dose activity change, negative = growth inhibition, usual class: inhibitors; 420,000 tested, 12% active; chicken DT40 Tdp1-/-;hTDP1 cells + 20 nM CPT, ATP luminescence, 48 h; AID 686979; note: potency is the fitted concentration of half-maximal effect; nearly all actives have a fitted effect of over 55% in size
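Cell growth measured by CellTiter-Glo luminescence after a minimum 48 h, 37 C compound exposure with 20 nM CPT in Tdp1-knockout DT40 cells stably expressing hTDP1, seeded 400/well; qHTS titration format.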
HT1080 IDH1KD tx: kills HT-1080 cells with IDH1 knockdown. HT-1080 IDH1 knockdown viability, ATP luminescence, 48 h. Potency, µM (series often up to 46.1 µM), without a hit: at the top dose activity, negative = toxicity, usual class: cytotoxic. 360,000 tested, 2% active;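 note: potency is the fitted concentration of half-maximal effect; 0% = DMSO wells and -100% = cell-free medium wells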
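Luminescent ATP read-out (CellTiter-Glo, 10 min at room temperature) after 48 h compound exposure at 37 °C gave viability of IDH1-knockdown HT-1080 cells. Activity was normalised to DMSO and cell-free wells, then fitted as concentration-response curves.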
HT1080-NT tox: kills 2HG-producing HT-1080-NT fibrosarcoma cells | HT-1080-NT fibrosarcoma viability, CellTiter-Glo ATP luminescence, 48 h | Potency, µM (doses to about 46.1 µM), inactives show at the highest dose activity, negative = less viability, actives largely listed as cytotoxic | 360,000 tested, 1.6% active | AID 686970;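 note: NT is the 2HG producing partner of a matched IDH1 knockdown line; potency is the fitted concentration of half-maximal effect; 0% = DMSO-treated cells and -100% = media-only wells without cells; nearly all actives have a fitted effect of over 55% in size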
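Viability of the 2HG-overproducing fibrosarcoma line after 48 hours of compound exposure at 37 degrees C was determined by luminescence with CellTiter-Glo, and concentration-effect curves were then fitted and categorized.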
Starred values were filed as active, the others as inactive; ? = inconclusive; / = not tested or not shown. Sampled rows, rich in hits. Any-hit rate of the full collection: about 19%. Unless noted, calls come from the whole dose curve; as a rule, active = well fitted curve in the direction sought with a large enough effect; inconclusive = small, poorly fitted or top-dose-only effect, or another doubt; inactive = no such curve, though single readings can be large; an effect the other way counts as inactive or inconclusive. Unless noted, % is set by controls: 0 for no effect and ±100 for the full control effect.

SMILES	IL-1B inflam inh	ELG1 repair inh	DT40 TDP1 no CPT	DT40 TDP1 CPT	HT1080 IDH1KD tx	HT1080-NT tox
CCS(=O)(=O)Nc1ccc(C2=NN(C(=O)c3ccccc3)C(c3cccs3)C2)cc1 (centres undefined)	?	16µM*	21µM*	23µM*	?	?
CN(C)C(CNc1ccc(C(F)(F)F)cc1[N+](=O)[O-])c1ccccc1 (centres undefined)	-79*	12%	?	?	-3%	-2%
CCN(Cc1ccccc1)C(=O)c1cc(-c2ccc(OC)c(OC)c2)nc2ccccc12	5	4%	?	?	-10%	-11%
Cc1ccccc1CN1CCN(S(C)(=O)=O)CC1	-5	21%	-11%	0%	-3%	-7%
NS(=O)(=O)c1ccc(CCNC(=O)c2cc(-c3ccc(Br)cc3)nc3ccccc23)cc1	-13	?	8.2µM*	9.2µM*	?	?
Cc1cc(C)n(-c2ccc(C(=O)Nc3ccc4c(c3)OCO4)cc2)n1	-54*	2%	?	?	-9%	-10%
N#Cc1ccc(CN2CC3(CCN(C(=O)c4ccco4)CC3)C2)cc1	/	/	-15%	12%	/	/
COc1ccc(NC(=O)CN(C)C(=O)c2cccc(S(=O)(=O)N3CCCc4ccccc43)c2)cc1	9	-21%	-22%	10µM*	-9%	-1%
O=c1cc(CN2CCN(Cc3ccccc3)CC2)c2ccc(O)c(O)c2o1	83	?	15µM*	10µM*	?	?
CC(C)C(=O)NC(c1cccs1)c1cc([N+](=O)[O-])c2cccnc2c1O (centres undefined)	-13	-26%	?	?	7.3µM*	?
CCOC(=O)C(=CNc1ccc(Cl)cn1)C(=O)OCC	-11	?	?	0%	12%	16%
COc1ccc(-c2csc(NC(=O)c3ccccc3S(C)(=O)=O)n2)cc1	-95*	?	?	-27%	-1%	5%
Cc1ccccc1NC(=O)CSc1nnc(COc2ccc(Cl)cc2)o1	/	/	0%	4%	/	/
COc1cccc(-c2cnc3c(NC(C)=O)cc(-c4cccc(C(=O)N(C)C)c4)cn23)c1	11	/	?	?	18%	23%
Cc1ccc2c(c1)c1c(c(=O)n(-c3ccccc3C)c(=O)n1Cc1cccc(F)c1)n2C	/	/	9.2µM*	13µM*	/	/
O=C(CSc1cn(CCNC(=O)c2cccc(C(F)(F)F)c2)c2ccccc12)Nc1ccc2c(c1)OCCO2	/	/	?	23µM*	/	/
CC1(C)CC2(C)CC(=O)C1C(C(=O)O)C2C(=O)O (centres undefined)	-24	/	6%	15%	19%	10%
c1ccc2c(c1)CCN(c1ncnc3c1[nH]c1ccccc13)C2	-84*	9.2µM*	4.6µM*	4.6µM*	?	?
COc1cc(CN(C(=O)c2cccc(C)c2)c2ccccn2)cc(OC)c1OC	/	/	13µM*	13µM*	/	/
COc1cc(CCC(=O)OCC(=O)Nc2cc(S(=O)(=O)N3CCOCC3)ccc2Cl)cc(OC)c1OC	17	/	-7%	-17%	0%	1%
CCN1CCN(Cc2nc3cc(NC(=O)COc4ccc([N+](=O)[O-])cc4)ccc3n2C)CC1	9	-3%	-12%	?	-1%	-8%
Cc1c(C(=O)NCc2cccc(Cl)c2)sc(=O)n1Cc1ccc(F)cc1	-58*	/	?	?	-2%	-25%
N#CC1=C(N)C(C#N)(C#N)[C@H](c2cccnc2)[C@H]2CN(C(=O)OCc3ccccc3)CC=C12	26	?	15µM*	?	?	-11%
Cc1nn(C)c(C)c1S(=O)(=O)N1CCCC(C(=O)N2CCN(c3ccc(Cl)cc3)CC2)C1 (centres undefined)	-23	?	6.5µM*	12µM*	?	-3%
COc1cc2cnc(-c3cccnc3)cc2cc1OC	?	27%	-26%	-28%	12%	0%
SMILES	IL-1B inflam inh	ELG1 repair inh	DT40 TDP1 no CPT	DT40 TDP1 CPT	HT1080 IDH1KD tx	HT1080-NT tox
C=CCNc1nc2cc(-c3ccc(C(=O)N4CCOCC4)cc3)sc2c(=O)n1C	13	/	?	16µM*	?	?
CC(=O)Nc1cccc(NC(=O)CSc2n[nH]c(-c3ccccc3)n2)c1	89	27%	6%	-1%	6%	2%
Cc1nc(-c2ccccc2)cc(=O)[nH]1	14	1%	-10%	-16%	14%	12%
O=C(Nc1nccs1)c1cc(N2CCOCC2)nc2ccccc12	24	18µM*	-16%	-2%	-14%	-2%
CCN(CC)c1ccc(CNCc2cccs2)cc1	?	7%	21µM*	16µM*	-25%	-13%
Cc1ccc(S(=O)(=O)N2CCC(C(=O)OCCOc3cccc(C)c3)CC2)cc1	30	22%	1%	-4%	7%	-7%
COc1cccc(C(NC(C)=O)c2nc(-c3cccc(O)c3)cs2)c1 (centres undefined)	14	/	18µM*	23µM*	-10%	?
S=C(NN=C(c1ccccc1)c1ccccn1)N(Cc1ccccn1)Cc1ccccn1	-58*	/	0.15µM*	0.15µM*	8.2µM*	16µM*
COc1ccc(/C(C)=N/Nc2nc3ccccc3nc2C)cc1	10	?	23µM*	?	?	?
O=C(OCc1ccccc1)N1CCC2CC1c1cc(-c3ccc(F)cc3)ccc12 (centres undefined)	13	/	?	?	-1%	1%
Cc1ccc(NC(=S)NNC(=O)c2cn(C)nc2C)cc1	-12	?	-1%	-14%	10%	3%
CCN(C(=O)CSc1nccc(=O)[nH]1)C1CCCCC1	0	12%	6%	-25%	1%	-3%
COc1ncc2nc(-c3cccs3)c(=O)n(CCc3ccccc3)c2n1	/	/	25%	18%	/	/
COc1cccc(-c2nn(C)c3sc(C(=O)NCc4ccc(C)o4)cc23)c1	0	?	23µM*	?	?	-20%

Bioassay records as filed in PubChem BioAssay.
